The text below walks through data of ChEMBL document CHEMBL4513216, “Probing the Open Global Health Chemical Diversity Library for Multistage-Active Starting Points for Next-Generation Antimalarials” (ACS Infect Dis, 2020).

Molecules are shown by their SMILES. Out of some 69,000 compounds screened, about 8,600 (12%) showed an effect of 50% or more. For the sample, strong results were picked, then their nearest neighbours and some compounds at random.

This assay concerns Plasmodium berghei. Kind of assay: Screen against P. berghei liver stage (PbLuc), transformed with Luciferase, at 10uM. Type of assay: functional, HepG2. Conditions: tested at 10 uM.
As for `CC(OCCCNC(=O)c1cccnc1O)c1ccccc1` (stereo unspecified), the INHIBITION is on record as -21.2%.
The same measure for `COCc1nc(C(=O)N2CCCC(n3ccnc3)C2)cs1` (stereo unspecified): 59%; for `CC(C)c1cnc(CN2CCCC(c3cc(C(N)=O)[nH]n3)C2)o1` (stereo unspecified): -0.113%.
For the compound `CNc1cc2c(nn1)CCN(C(=O)c1cccc3c1OCO3)C2`, the INHIBITION is on record as -13.3%.
The same measure for `O=C(CCc1cc2n(n1)CCCNC2)NCCCSC1CCCCC1`: 40.3%.
With `CC(C)c1cc(CN(C)C(=O)CN2CCC(C(N)=O)CC2)no1`, the INHIBITION is reported as 12.7%.
The same measure for `CCN1CCCC(C)(C(=O)NCc2nncn2CCc2ccccc2)C1` (stereo unspecified): 57%; for `CC(C)(C)c1ccc(OCc2nc3c(c(=O)[nH]2)CCNC3)cc1`: -13.3%.
With `CCN(C)c1ncnc2c1CCN(C(=O)N1CCCC1)CC2`, the INHIBITION is -21.3%.
For the compound `COc1ccc(CN(C)c2nc3c(cnn3C)c(=O)[nH]2)c(OC)c1`, the INHIBITION is recorded as 73.8%.
Turning to `CN(C)Cc1nc(C(=O)N2CCCC(COc3ccc(F)cc3)C2)cs1` (stereo unspecified), the INHIBITION came out at 15.7%.
With `COc1ccc(CNC(=O)CCc2c(C)noc2C)cc1F`, the INHIBITION was found to be -4.93%.
As for `O=C(CN1C(=O)c2ccccc2CS1(=O)=O)c1ccccc1`, the INHIBITION is 74.2%.
Consider `CCCN1CCN(C(=O)c2cccc(C)n2)[C@H]2CS(=O)(=O)C[C@H]21`, for which the INHIBITION is 21.2%.
The figure for `O=C(Cc1cnc(-c2c(Cl)cccc2Cl)s1)N1CCOCC1` is 19.3%; for `CCOCc1ncn2c1CN(C(=O)c1ccoc1)CC2` it is 39.2%; for `CC(=O)N[C@@H]1CN(C(=O)c2cccc(C(F)(F)F)c2)C[C@H]1O` it is -4.1%.
As for `Cc1cnn(CC2CCCN2C(=O)Cn2nc(C)c(Cl)c2C)c1` (stereo unspecified), the INHIBITION is -41.5%.
The same measure for `COCC(=O)N1CCC2(CC1)NC(=O)c1ccccc12`: 46.7%; for `O=C1CCc2cc(S(=O)(=O)NC(=O)c3ccc4c(c3)OCO4)ccc2N1`: 39.4%.
For `CCN(CC1CCOC1)C(=O)c1ccc(N(C)C)cc1F` (stereo unspecified), the INHIBITION is 13.8%.
The figure for `COCc1noc(C2(c3ccc(F)cc3)CCOCC2)n1` is 15.1%; for `O=C(c1cn(-c2ccc(C(F)(F)F)cn2)nn1)N1CCCCCC1` it is 46.1%; for `Cn1ccc(C(=O)N2CCC(Cc3cccc4ncccc34)CC2)n1` it is 42.6%.
On to `O[C@H]1[C@H](n2cc(-c3ccccn3)nn2)c2ccccc2C12CCNCC2`, for which the INHIBITION turned out to be -110%.
The same measure for `CC(C)Cn1nccc1NC(=O)CN1CCOC(Cn2cccn2)C1` (stereo unspecified): 23.4%; for `Cc1nc(C2CN(Cc3scnc3C)CCO2)cc(N(C)C)n1` (stereo unspecified): 68.9%.
For the compound `COC(=O)c1ccc2c(c1)CCCN2S(=O)(=O)c1cn(C)c(C)n1`, the INHIBITION is given as 2.25%.
The figure for `Cc1nnc(CN(C)CC2CCCCC2)o1` is 27.5%; for `CCN1CCN(C(=O)C(C)n2cc(Br)cn2)CC1` (stereo unspecified) it is 21.7%.
`CS(=O)(=O)N1CCC2(CC1)CC(NCc1ccco1)c1ccccc12` (stereo unspecified): the INHIBITION is 66.6%.
For the compound `CN1CCCN(c2ncnc(N3CCOCC3)c2N)CC1`, the INHIBITION was 32.2%.
Turning to `O=S(=O)(c1ccccc1)N1CCC2(CCCN2Cc2ccc(Cl)cc2)C1` (stereo unspecified), the INHIBITION is recorded as 91.7%.
Regarding `CN(CCN1CCOCC1)C(=O)CCCc1ccccc1`, the INHIBITION was -57.6%.
The figure for `O=C(CC1COCCN1S(=O)(=O)c1ccccc1)NCc1ccccn1` (stereo unspecified) is 68.5%; for `COCCNC(=O)Cn1c(-c2cccc(Cl)c2)nc(C)c(CCO)c1=O` it is 18.2%; for `O=C(c1ccccc1)N1CC2(CCNC2)OCc2ccccc21` (stereo unspecified) it is -0.621%.
`Cc1ccc2oc(SCC(N)=O)nc2n1`: the INHIBITION is listed as 18.4%.
With `CC1(c2ncc(CN3CCN(c4ccccn4)CC3)cn2)CCCCO1` (stereo unspecified), the INHIBITION is listed as -16.85%.
The same measure for `O=C1NC2(CCN(C/C=C/c3ccccc3)CC2)CC1c1ccccc1` (stereo unspecified): 63.8%; for `NC(c1ccc(Cl)cc1)c1cccs1` (stereo unspecified): 22.5%.
The figure for `O=C1CC2(CCN(c3nncs3)C2)CN1c1cncnc1` (stereo unspecified) is 15.4%; for `O=C(CCc1ccco1)NS(=O)(=O)Cc1ccon1` it is 64%.
The figure for `CCc1ncnc2c1CCN(C(=O)c1ccccn1)CC2` is -0.813%; for `O=C(NC1CC1)c1cc(C(F)(F)F)cc(C(=O)NC2CC2)n1` it is 5.21%.
Turning to `O=C1CC(c2cccs2)Cc2[nH]c(=O)c(C(=O)NC3CCCC3)cc21` (stereo unspecified), the INHIBITION was 59.5%.
The same measure for `Fc1cccc(F)c1Cn1c(C2CCNCC2)cc2cccnc21`: 54.9%; for `CN1CC2(CCN(Cc3cc(Cl)ccc3OCC(=O)O)CC2)OC1=O`: 33.3%.
On to `CCSc1nsc(NC(=O)COc2ccc3c(c2)OCO3)n1`, for which the INHIBITION is on record as 49.4%.
The same measure for `CCN1CC2(CCN(C(=O)c3nc4cc(C)ccn4c3F)CC2)CC1=O`: 7.65%; for `Cc1nn(CCC(=O)N2CCCC(OCc3cccnc3)C2)c(C)c1C` (stereo unspecified): 41.2%.
